# Measured values: PubChem BioAssay (Tox21)
# Records with an inconclusive call do not appear. A call without a number means that no potency is given here. More than one record can exist for a structure, and the calls need not agree. The source made the active and inactive calls. Unless noted, the call rests on the fitted dose curve; in most records, active means well fitted curve in the direction sought with a large enough effect in the repeat runs; inconclusive means weak or mixed curves; inactive means no such curve, though single readings can be large; an effect the other way counts as inactive or inconclusive.
# Tests used:
# [1] = biological target: Thyrotropin receptor (Homo sapiens) (UniProt P16473); experiment: qHTS assay to identify small molecule antagonists of the thyroid stimulating hormone receptor (TSHR) signaling pathway (AID 1259385; calls by dose curve; further: nearly all actives have a fitted effect of over 20% in size)
# Thyrotropin receptor (Homo sapiens), sequence (P16473 whole entry, looked up): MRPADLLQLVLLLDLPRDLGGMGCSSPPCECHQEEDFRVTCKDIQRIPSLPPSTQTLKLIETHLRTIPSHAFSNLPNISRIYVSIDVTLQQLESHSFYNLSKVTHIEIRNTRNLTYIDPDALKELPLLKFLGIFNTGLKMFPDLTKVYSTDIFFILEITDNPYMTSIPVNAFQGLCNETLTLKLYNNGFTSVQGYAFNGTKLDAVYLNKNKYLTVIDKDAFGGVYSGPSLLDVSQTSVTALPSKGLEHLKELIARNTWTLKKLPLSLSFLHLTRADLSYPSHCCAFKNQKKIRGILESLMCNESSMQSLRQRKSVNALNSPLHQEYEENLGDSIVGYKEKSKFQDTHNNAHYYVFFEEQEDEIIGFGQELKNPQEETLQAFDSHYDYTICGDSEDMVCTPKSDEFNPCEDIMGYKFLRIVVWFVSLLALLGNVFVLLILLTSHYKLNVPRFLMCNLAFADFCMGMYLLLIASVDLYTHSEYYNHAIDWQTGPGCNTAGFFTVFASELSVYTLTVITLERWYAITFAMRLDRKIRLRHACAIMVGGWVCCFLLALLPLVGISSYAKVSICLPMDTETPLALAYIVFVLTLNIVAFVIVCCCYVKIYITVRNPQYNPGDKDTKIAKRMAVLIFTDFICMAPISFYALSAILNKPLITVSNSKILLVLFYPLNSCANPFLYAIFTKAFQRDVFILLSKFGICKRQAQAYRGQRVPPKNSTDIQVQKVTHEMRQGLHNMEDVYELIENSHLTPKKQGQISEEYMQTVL
# How it was run: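 TSHR-HEK293 cells were plated and held 18 h at 37C/5% CO2, then given compound plus Ro20-1724 and stimulated with TSH at 1.5 ng/mL final. After 30 min at room temperature, cAMP was detected with cAMP-d2/anti-cAMP-cryptate (1 h) by fluorescence.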
# [2] = qHTS assay to identify small molecule agonists of the estrogen receptor alpha (ER-alpha) signaling pathway in the presence of an antagonist - cell viability counter screen (AID 1259386);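 further: series mostly up to about 92 µM; cells exposed to compounds for 22 h at 37 °C before the viability read; nearly all actives have a fitted effect of over 30% in size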
# How it was run: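 The test measures whether compounds kill ER-alpha reporter cells (VM7Luc4E2) under antagonist co-treatment (ICI-182,780, 10.0nM). Fluorescence from CellTiter-Fluor is read after a 22hr exposure.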
# [3] = biological target: Progesterone receptor (Homo sapiens) (UniProt P06401); experiment: qHTS assay to identify small molecule agonists of the progesterone receptor (PR) signaling pathway (AID 1346784; calls by dose curve; further: nearly all actives have a fitted effect of over 30% in size)
# Progesterone receptor (Homo sapiens), sequence (P06401 whole entry, looked up): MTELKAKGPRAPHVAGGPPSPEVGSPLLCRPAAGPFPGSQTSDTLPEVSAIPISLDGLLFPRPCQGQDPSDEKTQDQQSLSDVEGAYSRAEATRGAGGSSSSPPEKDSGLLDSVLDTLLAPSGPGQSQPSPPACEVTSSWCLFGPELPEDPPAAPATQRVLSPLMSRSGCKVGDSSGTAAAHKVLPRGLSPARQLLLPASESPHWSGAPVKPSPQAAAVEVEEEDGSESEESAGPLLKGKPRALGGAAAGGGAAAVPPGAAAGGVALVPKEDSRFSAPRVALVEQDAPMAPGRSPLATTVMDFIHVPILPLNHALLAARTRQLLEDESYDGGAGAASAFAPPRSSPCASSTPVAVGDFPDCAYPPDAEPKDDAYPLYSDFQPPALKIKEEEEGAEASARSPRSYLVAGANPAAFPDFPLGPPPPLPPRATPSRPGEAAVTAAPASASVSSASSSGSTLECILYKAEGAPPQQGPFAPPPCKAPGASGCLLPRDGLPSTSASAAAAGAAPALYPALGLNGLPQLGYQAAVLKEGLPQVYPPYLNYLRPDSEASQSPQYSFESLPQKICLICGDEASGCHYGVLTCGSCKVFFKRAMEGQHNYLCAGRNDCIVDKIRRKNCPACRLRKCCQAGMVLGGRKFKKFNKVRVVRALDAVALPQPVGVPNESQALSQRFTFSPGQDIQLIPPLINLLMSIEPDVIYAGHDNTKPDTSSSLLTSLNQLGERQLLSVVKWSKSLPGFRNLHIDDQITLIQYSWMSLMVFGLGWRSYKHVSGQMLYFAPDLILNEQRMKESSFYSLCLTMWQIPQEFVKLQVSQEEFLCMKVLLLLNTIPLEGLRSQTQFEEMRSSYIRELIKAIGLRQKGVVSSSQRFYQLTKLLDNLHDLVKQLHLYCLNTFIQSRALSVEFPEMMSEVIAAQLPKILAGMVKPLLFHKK
# How it was run: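 Fluorescence from LiveBLAzer B/G FRET substrate cleavage (2 hr, RT) reported PR activation in PR-UAS-bla HEK 293T cells treated 16 hr at 37C/5% CO2 with compounds; medium contained 2% charcoal-stripped FBS.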
# [4] = biological target: Progesterone receptor (Homo sapiens) (UniProt P06401); experiment: qHTS assay to identify small molecule antagonists of the progesterone receptor (PR) signaling pathway (AID 1346795; active means well fitted inhibition curve with a large enough effect in the signal ratio in the repeat runs, not every such curve was filed as active; the % refers to the signal ratio)
# How it was run: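 Fluorescence intensity measured 2 hr after adding beta-lactamase FRET substrate to PR-UAS-bla HEK293T cells that had been co-treated 16 hr with compound and 1 nM R5020 (final concentration) in 2% charcoal-stripped FBS.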
# [5] = qHTS assay to identify small molecule antagonists of the progesterone receptor (PR) signaling pathway - cell viability counter screen (AID 1346798); further: series mostly up to about 92 µM; nearly all actives have a fitted effect of over 50% in size
# How it was run: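 CellTiter-Glo luminescence; PR-UAS-bla HEK293T, 3,000 cells/well; compound + R5020, 16 hr, 37C/5% CO2; 30 min RT before read.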
# [6] = qHTS assay to identify small molecule agonists of the progesterone receptor (PR) signaling pathway - cell viability counter screen (AID 1346799; calls by dose curve; further: nearly all actives have a fitted effect of over 45% in size)
# How it was run: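 In parallel with the beta-lactamase readout, cytotoxicity toward PR-UAS-bla HEK293T cells was measured by CellTiter-Glo luminescence following 16 hr compound incubation in 2% charcoal-stripped FBS medium.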
# [7] = qHTS assay to identify small molecule antagonists of the TGF-beta/Smad signaling pathway - cell viability counter screen (AID 1346824); further: nearly all actives have a fitted effect of over 50% in size
# How it was run: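 SBE-bla HEK 293T cells were plated overnight at 37 C, then given compounds in DMSO plus TGF-beta1 (added as 0.25 ng/mL solution) for 5 hr. After the bla read, CellTiter-Glo was added to the same wells and luminescence read after 30 min at room temperature.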
# [8] = qHTS assay to identify small molecule agonists of the TGF-beta/Smad signaling pathway - cell viability counter screen (AID 1346829); further: top concentration of the series differs between compounds; nearly all actives have a fitted effect of over 45% in size
# How it was run: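 Tox21 qHTS format: SBE-bla HEK 293T cells treated with DMSO-dissolved compounds for 5 hr; CellTiter-Glo luminescence after 30 min at room temperature.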
# [9] = qHTS assay to identify small molecule agonists of the TGF-beta/Smad signaling pathway (AID 1346859; active means well fitted activation curve with a large enough effect in the signal ratio in the repeat runs, not every such curve was filed as active; the % refers to the signal ratio; further: series mostly up to about 77 µM)
# How it was run: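 After overnight seeding, SBE-bla HEK 293T cells are dosed with compounds in DMSO and kept 5 hr at 37 C, 5% CO2. LiveBLAzer-type FRET substrate is then applied for 2 hr at room temperature.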
# [10] = biological target: Thyrotropin-releasing hormone receptor (Homo sapiens) (UniProt P34981); experiment: qHTS assay to identify small molecule antagonists of the thyrotropin-releasing hormone receptor (TRHR) signaling pathway (AID 1346877; active means well fitted inhibition curve with a large enough effect in the repeat runs, not every such curve was filed as active; further: series mostly up to about 51 µM)
# Thyrotropin-releasing hormone receptor (Homo sapiens), sequence (P34981 whole entry, looked up): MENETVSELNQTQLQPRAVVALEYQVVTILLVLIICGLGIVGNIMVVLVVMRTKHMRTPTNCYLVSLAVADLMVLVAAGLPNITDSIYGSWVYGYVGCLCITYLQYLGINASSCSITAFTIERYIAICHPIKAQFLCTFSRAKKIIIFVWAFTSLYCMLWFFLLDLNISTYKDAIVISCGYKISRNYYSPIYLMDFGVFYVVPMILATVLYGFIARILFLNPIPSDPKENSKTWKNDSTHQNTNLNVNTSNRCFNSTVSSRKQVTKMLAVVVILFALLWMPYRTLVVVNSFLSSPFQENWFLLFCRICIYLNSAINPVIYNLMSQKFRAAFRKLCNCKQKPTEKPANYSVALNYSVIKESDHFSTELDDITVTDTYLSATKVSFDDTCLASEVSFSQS
# How it was run: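 Overnight-plated (18 h, 37 °C) HEK293 cells expressing TRHR were dye-loaded 2 h, treated with compound, then stimulated with TRH at 1 nM final. Fluorescence intensity was captured every second for 3 min.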
# [11] = biological target: Thyrotropin-releasing hormone receptor (Homo sapiens) (UniProt P34981); experiment: qHTS assay to identify small molecule agonists of the thyrotropin-releasing hormone receptor (TRHR) signaling pathway (AID 1346891; calls by dose curve;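 further: HEK293 cells expressing TRHR with calcium dye readout; series mostly up to about 58 µM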)
# How it was run: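 Compounds were tested as agonists at 15 concentrations, in triplicate, on TRHR-Hek293 cells; calcium-sensitive dye fluorescence was recorded for 3 min following addition.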
# [12] = Human pregnane X receptor (PXR) small molecule agonists, qHTS cell viability counter screen (AID 1346977); further: nearly all actives have a fitted effect of over 50% in size; further: potency means the concentration at half of the fitted maximal effect
# How it was run: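 Viability counter screen: CellTiter-Fluor signal in PXR-Luc HepG2 cells, 24hr compound exposure, 37C, 5% CO2.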
# [13] = Caspase-3/7 induction in CHO-K1 cells by small molecules, qHTS cell viability counter screen (AID 1346979); further: nearly all actives have a fitted effect of over 35% in size; further: potency means the concentration at half of the fitted maximal effect
# How it was run: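 Viability readout by fluorescence (CellTiter-Fluor) on wild-type CHO-K1 cells exposed for 16hr at 37C and 5% CO2 to compounds delivered in DMSO; reagent incubated 1hr before reading.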
# [14] = Caspase-3/7 induction in CHO-K1 cells by small molecules, qHTS assay (AID 1346980); further: nearly all actives have a fitted effect of over 15% in size
# How it was run: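 Wild-type cells were seeded at 1,500 per well and settled 5 hr at 37 C, 5% CO2, then exposed to DMSO-dissolved compounds for 17 hr. Caspase-Glo 3/7 reagent was added, and luminescence was read after 30min at room temperature.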
# [15] = Caspase-3/7 induction in HepG2 cells by small molecules, qHTS cell viability counter screen (AID 1346981); further: nearly all actives have a fitted effect of over 30% in size; further: potency means the concentration at half of the fitted maximal effect
# How it was run: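 Treatment of HepG2 cells with DMSO-delivered compounds ran 16 hr at 37 C following a 5-hr pre-incubation of 2,000 cells/well. CellTiter-Fluor fluorescence, read after 1 hr, served as the viability measure in a qHTS format.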
# [16] = biological target: Nuclear receptor subfamily 1 group I member 2 (Homo sapiens) (UniProt O75469); experiment: Human pregnane X receptor (PXR) small molecule agonists, qHTS assay (AID 1346982); further: nearly all actives have a fitted effect of over 35% in size; further: potency means the concentration at half of the fitted maximal effect
# Nuclear receptor subfamily 1 group I member 2 (Homo sapiens), sequence (O75469 whole entry, looked up): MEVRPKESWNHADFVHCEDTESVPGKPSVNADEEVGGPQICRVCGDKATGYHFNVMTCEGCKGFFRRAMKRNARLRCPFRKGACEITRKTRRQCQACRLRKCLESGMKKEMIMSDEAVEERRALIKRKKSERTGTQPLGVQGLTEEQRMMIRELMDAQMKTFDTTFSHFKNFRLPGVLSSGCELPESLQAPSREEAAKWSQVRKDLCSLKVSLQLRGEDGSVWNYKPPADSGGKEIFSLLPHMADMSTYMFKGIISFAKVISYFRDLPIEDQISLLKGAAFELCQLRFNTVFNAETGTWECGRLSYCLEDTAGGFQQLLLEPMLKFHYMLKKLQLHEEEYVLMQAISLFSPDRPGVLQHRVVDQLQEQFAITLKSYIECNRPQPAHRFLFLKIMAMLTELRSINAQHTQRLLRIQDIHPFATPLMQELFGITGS
# How it was run: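 Stable HepG2 line reporting PXR-mediated CYP3A4 expression via luciferase. Treatment: 24 hr with compounds in DMSO at 37 C. Detection: ONE-Glo luminescence.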
# [17] = Caspase-3/7 induction in HepG2 cells by small molecules, qHTS assay (AID 1346978); further: nearly all actives have a fitted effect of over 15% in size
# How it was run: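 Wild-type HepG2 cells (2,000/well) were settled 5 h at 37 C, 5% CO2, then exposed to compounds in DMSO for 17 h. Caspase-3/7 activity was read by luminescence 30 min after adding Caspase-Glo 3/7 reagent at room temperature.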
# [18] = biological target: Nuclear receptor subfamily 1 group I member 2 (Rattus norvegicus) (UniProt Q9R1A7); experiment: Rat pregnane X receptor (rPXR) activation by small molecules, qHTS assay (AID 1346983); details: rPXR luciferase reporter cells, One-Glo luminescence, 24 h; stronger effect = higher value; further: nearly all actives have a fitted effect of over 20% in size
# Nuclear receptor subfamily 1 group I member 2 (Rattus norvegicus), sequence (Q9R1A7 whole entry, looked up): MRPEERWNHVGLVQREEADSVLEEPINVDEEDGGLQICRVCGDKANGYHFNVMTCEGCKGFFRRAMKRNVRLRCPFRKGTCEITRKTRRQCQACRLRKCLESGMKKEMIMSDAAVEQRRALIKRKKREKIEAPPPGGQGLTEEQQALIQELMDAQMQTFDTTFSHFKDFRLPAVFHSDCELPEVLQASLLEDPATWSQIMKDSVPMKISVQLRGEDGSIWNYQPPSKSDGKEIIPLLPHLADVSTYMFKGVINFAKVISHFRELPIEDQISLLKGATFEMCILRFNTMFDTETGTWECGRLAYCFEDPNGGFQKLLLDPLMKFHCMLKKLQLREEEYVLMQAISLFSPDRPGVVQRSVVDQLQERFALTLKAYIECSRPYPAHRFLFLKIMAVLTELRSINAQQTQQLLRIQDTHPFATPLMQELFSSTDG
# How it was run: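 Cell-based rPXR luciferase reporter assay, 2,000 cells per well, rested 5hr at 37 C before compound addition in DMSO, then 24 hr at 37 C. One-Glo reagent was added and luminescence read after 30 min at room temperature.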
# [19] = biological target: Nuclear receptor subfamily 1 group I member 2 (Homo sapiens) (UniProt O75469); experiment: CYP3A4 induction through human pregnane X receptor (PXR) by small molecules, qHTS assay (AID 1346984); further: nearly all actives have a fitted effect of over 40% in size
# How it was run: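 After 24 h at 37C with compound, DPX-2 cells (HepG2, co-transfected PXR response element and CYP3A4 promoter-luciferase) got 3uM final P450-Glo Luciferin-IPA for 3 h; One-Glo luminescence followed.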
# [20] = biological target: Nuclear receptor subfamily 1 group I member 2 (Homo sapiens) (UniProt O75469); experiment: Human pregnane X receptor (PXR) activation by small molecules, qHTS assay (AID 1346985); further: nearly all actives have a fitted effect of over 40% in size
# How it was run: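 DPX-2 cells (HepG2 co-transfected with a PXR response element and a CYP3A4-promoter luciferase construct) were seeded at 2,000 per well, rested 5 hr at 37C, then exposed to DMSO-dissolved compounds for 24 hr. Activation was read as luciferase luminescence.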
Structure (SMILES),outcome [1],Potency [2],Potency [3],Potency [4],outcome [5],outcome [6],outcome [7],outcome [8],outcome [9],outcome [10],outcome [11],Potency [12],Potency [13],outcome [14],Potency [15],Potency [16],Potency [17],max activation [18],Potency [19],outcome [20]
Cc1ccc2ncccc2c1,inactive,inactive,inactive,inactive,inactive,inactive,inactive,inactive,inactive,inactive,inactive,inactive,inactive,inactive,inactive,inactive,–,–,–,–
CC(C)OC(=O)COc1ccc(Cl)cc1Cl,inactive,inactive,inactive,inactive,inactive,inactive,inactive,inactive,–,–,–,inactive,inactive,inactive,inactive,inactive,inactive,–,–,–
CCO[Si](CCCN)(OCC)OCC,inactive,inactive,inactive,inactive,inactive,inactive,inactive,inactive,–,inactive,inactive,inactive,inactive,inactive,inactive,inactive,–,–,–,–
CC1(C)S[C@@H]2[C@H](NC(=O)COc3ccccc3)C(=O)N2[C@H]1C(=O)O,inactive,inactive,inactive,inactive,inactive,inactive,inactive,inactive,inactive,inactive,inactive,inactive,inactive,inactive,inactive,inactive,inactive,–,–,–
O=S(=O)(O)c1ccccc1,inactive,inactive,inactive,inactive,inactive,inactive,inactive,inactive,inactive,inactive,inactive,inactive,inactive,inactive,inactive,–,inactive,–,–,–
O=C(O)c1cc2ccccc2cc1O,inactive,inactive,inactive,inactive,inactive,inactive,inactive,inactive,inactive,–,–,inactive,inactive,inactive,inactive,54.1 µM (active),inactive,–,–,–
Cc1ccc(S(=O)(=O)N=C=O)cc1,inactive,inactive,inactive,inactive,inactive,inactive,inactive,inactive,inactive,inactive,inactive,28.2 µM (active) and inactive,6.73 µM (active) and inactive,inactive,53.4 µM (active) and inactive,inactive,–,–,–,–
CC1(C)OC[C@@H]2O[C@@]3(C(=O)O)OC(C)(C)O[C@H]3[C@@H]2O1,inactive,inactive,inactive,inactive,inactive,inactive,inactive,–,inactive,inactive,inactive,inactive,inactive,inactive,inactive,inactive,inactive,-1.74% (inactive),inactive,inactive
